Data from PubChem BioAssay.
Unmarked numbers belong to inactive results. For part of these data: Entries with a potency or affinity are not part of this list. Activity calls are given as the source filed them. Unless noted, how the calls were made is not given here.

Columns and labels:
[1] = antimalarial activity against Dd2 strain (AID 2302;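 active means growth inhibition above 50% at the single 2 µM test dose, taken to imply half-maximal potency below 2 µM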;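 further: 0% = DMSO untreated growth and 100% = chloroquine plus artemisinin killed control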); details: P. falciparum Dd2 in RBCs, LDH growth readout, 72 h; at 2 µM; active compounds read high
[2] = human hepatoma cell viability loss – ATP luminescence, cytotoxicity control for P. falciparum antimalarial project, primary screen (AID 2303;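 active means inhibition above 50%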;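 further: 0% = DMSO wells and 100% = digitonin-killed cells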); details: HepG2 viability, 24-48 h, at 10 µM, active compounds read high
[3] = molecular target: L-lactate dehydrogenase (Plasmodium falciparum (isolate CDC / Honduras)) (UniProt Q27743); assay: PfLDH activity inhibition – cell lysate, 3D7 strain, counter-screen for P. falciparum growth inhibition project (AID 2304);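 further: 0% = vehicle and 100% = reference inhibitor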; details: P. falciparum 3D7 crude extract, LDH APAD/NBT absorbance; at 2 µM; active compounds read high
Chain of L-lactate dehydrogenase (Plasmodium falciparum (isolate CDC / Honduras)) (Q27743 whole entry, looked up): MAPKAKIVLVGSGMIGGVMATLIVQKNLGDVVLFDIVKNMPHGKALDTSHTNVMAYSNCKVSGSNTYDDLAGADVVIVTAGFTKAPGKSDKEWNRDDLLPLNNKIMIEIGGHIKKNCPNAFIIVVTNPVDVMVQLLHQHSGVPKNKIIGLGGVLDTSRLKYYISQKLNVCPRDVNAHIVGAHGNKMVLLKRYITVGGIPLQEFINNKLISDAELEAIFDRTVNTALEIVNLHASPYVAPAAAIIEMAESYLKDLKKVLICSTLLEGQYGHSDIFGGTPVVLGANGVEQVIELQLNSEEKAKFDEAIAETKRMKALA

[4] = inhibition of 3D7 malaria parasite growth – strain 3D7 (AID 2306);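 further: 0% = DMSO wells and 100% = chloroquine plus artemisinin control wells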; details: P. falciparum 3D7 erythrocytic growth, LDH absorbance, 72 h; at 2 µM; active compounds read high
[5] = molecular target: Calcium-dependent protein kinase 1 (Plasmodium falciparum (isolate 3D7)) (UniProt P62344); assay: PfCDPK1 kinase inhibitors, biochemical, TCAMS library (AID 1159585; cut-off not given, nearly all actives have IC50 up to about 0.98 µM;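 further: inhibitors leave more ATP so luminescence rises with inhibition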); details: recombinant PfCDPK1, Kinase-Glo ATP depletion luminescence
Chain of Calcium-dependent protein kinase 1 (Plasmodium falciparum (isolate 3D7)) (P62344 whole entry, looked up): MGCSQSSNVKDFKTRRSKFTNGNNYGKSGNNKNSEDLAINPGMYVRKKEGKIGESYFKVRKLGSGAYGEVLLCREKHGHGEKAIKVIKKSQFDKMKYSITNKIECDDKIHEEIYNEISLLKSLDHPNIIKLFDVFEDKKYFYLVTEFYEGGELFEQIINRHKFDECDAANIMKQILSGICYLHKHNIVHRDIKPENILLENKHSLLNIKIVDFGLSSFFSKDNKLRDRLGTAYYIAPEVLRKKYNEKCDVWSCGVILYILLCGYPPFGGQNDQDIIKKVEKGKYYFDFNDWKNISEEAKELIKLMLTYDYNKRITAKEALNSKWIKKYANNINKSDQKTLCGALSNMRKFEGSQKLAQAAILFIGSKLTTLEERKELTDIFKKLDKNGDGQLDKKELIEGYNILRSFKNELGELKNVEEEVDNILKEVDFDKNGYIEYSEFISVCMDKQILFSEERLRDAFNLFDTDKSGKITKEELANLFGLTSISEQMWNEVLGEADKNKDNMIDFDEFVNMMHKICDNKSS

[6] = molecular target: Plasmodium falciparum protein kinase 6 (PK6, PF3D7_1337100) (UniProt Q8IDW1); assay: PfPK6 kinase inhibitors, biochemical, TCAMS library (AID 1159586); details: recombinant PfPK6, Kinase-Glo ATP depletion luminescence
Chain of Plasmodium falciparum protein kinase 6 (PK6, PF3D7_1337100) (Q8IDW1 1-305): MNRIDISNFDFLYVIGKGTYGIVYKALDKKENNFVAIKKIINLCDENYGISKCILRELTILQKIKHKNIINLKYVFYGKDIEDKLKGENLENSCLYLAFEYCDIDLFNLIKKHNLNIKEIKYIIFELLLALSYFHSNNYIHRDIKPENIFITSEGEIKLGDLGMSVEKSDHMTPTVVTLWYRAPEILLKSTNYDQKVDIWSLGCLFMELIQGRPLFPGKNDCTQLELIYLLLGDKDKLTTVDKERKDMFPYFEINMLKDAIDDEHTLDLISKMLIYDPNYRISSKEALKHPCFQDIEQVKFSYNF

[7] = molecular target: Protein kinase 7 (PK7), Plasmodium falciparum 3D7 (PF3D7_0213400) (UniProt Q7YTF7); assay: inhibition of Plasmodium PK7 catalytic activity – biochemical, TCAMS antimalarial set, Kinase-Glo luminescence (AID 1159587); details: recombinant PfPK7, Kinase-Glo ATP depletion luminescence
Chain of Protein kinase 7 (PK7), Plasmodium falciparum 3D7 (PF3D7_0213400) (Q7YTF7 1-343): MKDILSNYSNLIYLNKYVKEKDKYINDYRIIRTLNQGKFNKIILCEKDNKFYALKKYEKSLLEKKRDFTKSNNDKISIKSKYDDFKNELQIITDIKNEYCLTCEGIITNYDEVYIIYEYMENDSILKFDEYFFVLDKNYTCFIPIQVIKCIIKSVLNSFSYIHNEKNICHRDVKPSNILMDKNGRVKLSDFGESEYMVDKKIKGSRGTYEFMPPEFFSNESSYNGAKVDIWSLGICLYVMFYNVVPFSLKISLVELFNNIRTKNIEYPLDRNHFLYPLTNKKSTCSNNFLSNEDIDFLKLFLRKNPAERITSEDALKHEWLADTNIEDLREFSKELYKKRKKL

[8] = molecular target: Calcium-dependent protein kinase 4 (Plasmodium falciparum (isolate 3D7)) (UniProt Q8IBS5); assay: PfCDPK4 kinase inhibitors, biochemical, TCAMS library (AID 1159588; cut-off not given, nearly all actives have IC50 up to about 0.91 µM); details: recombinant PfCDPK4, Kinase-Glo ATP depletion luminescence
Chain of Calcium-dependent protein kinase 4 (Plasmodium falciparum (isolate 3D7)) (Q8IBS5 whole entry, looked up): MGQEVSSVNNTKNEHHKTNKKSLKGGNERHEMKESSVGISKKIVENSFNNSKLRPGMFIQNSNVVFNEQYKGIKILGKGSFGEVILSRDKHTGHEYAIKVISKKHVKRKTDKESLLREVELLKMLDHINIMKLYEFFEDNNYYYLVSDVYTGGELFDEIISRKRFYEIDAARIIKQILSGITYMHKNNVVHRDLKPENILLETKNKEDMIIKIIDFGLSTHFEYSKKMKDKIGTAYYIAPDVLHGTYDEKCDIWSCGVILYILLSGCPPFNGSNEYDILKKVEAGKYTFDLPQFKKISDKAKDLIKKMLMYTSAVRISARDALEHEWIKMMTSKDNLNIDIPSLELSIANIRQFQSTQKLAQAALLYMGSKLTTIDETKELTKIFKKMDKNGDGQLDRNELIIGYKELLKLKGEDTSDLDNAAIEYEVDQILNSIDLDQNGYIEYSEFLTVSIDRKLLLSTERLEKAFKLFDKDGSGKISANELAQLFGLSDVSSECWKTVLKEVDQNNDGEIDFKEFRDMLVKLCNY

Row | SMILES | growth inhibition [1] | inhibition [2] | inhibition [3] | growth inhibition [4] | outcome [5] | outcome [6] | outcome [7] | outcome [8]
1 | CC(C)Cn1cc(C2CCN(CCN3CCC(CNC(=O)c4ccc(NC(=O)c5cc(Cl)cc(Cl)c5)cc4)CC3)CC2)c2ccccc21 | 96% (active) | 53% (active) | -2% | 91% (active) | inactive | inactive | inactive | inactive
2 | C=CCc1ccc(C[C@H](NC(=O)OC(C)(C)C)C(=O)OC)cc1 | 98% (active) | 77% (active) | 4% | 98% (active) | inactive | inactive | inactive | inactive
3 | CN(C)CCN1CCN(Cc2ccc(-c3cccc(-c4nc5ccccc5[nH]4)c3)cc2)CC1 | 100% (active) | 25% | -7% | 102% (active) | inactive | inactive | inactive | inactive
4 | O=C(NCCCNc1ccnc2cc(Cl)ccc12)c1ccccc1F | 97% (active) | 18% | 3% | 100% (active) | inactive | inactive | inactive | inactive
5 | COc1cccc(-c2cc(C(F)(F)F)n3ncc(C(=O)Nc4cc(C)ccc4O)c3n2)c1 | 99% (active) | -4% | 3% | 98% (active) | inactive | inactive | inactive | inactive
6 | O=C(NCc1ccc(Cl)c(Cl)c1)c1ccc(C2CCCN(Cc3ccc4nc[nH]c4c3)C2)cc1 (centres undefined) | 83% (active) | 9% | 3% | 100% (active) | inactive | inactive | inactive | inactive
7 | Cc1ccccc1C1CCN(C2CCC(NC(=O)c3csc(-c4cccc(Cl)c4)n3)CC2)CC1 (centres undefined) | 42% | 33% | 3% | 85% (active) | inactive | inactive | inactive | inactive
8 | CCNc1cc(C(=O)N[C@@H](Cc2ccccc2)[C@H](O)CNC(CC)c2cccc(Cl)c2)cc(N2CCCCS2(=O)=O)c1 (some centres undefined) | 98% (active) | 12% | -2% | 100% (active) | inactive | inactive | inactive | inactive
9 | N#Cc1cccc(C(=O)Nc2ccc(-c3cccc(CN4CCC(O)CC4)c3)cc2)c1 | 68% (active) | 33% | 7% | 100% (active) | inactive | inactive | inactive | inactive
10 | CN(C)c1c(CNCCCCCCNCc2ccc3ccccc3c2N(C)C)ccc2ccccc12 | 51% (active) | 100% (active) | -2% | 100% (active) | inactive | inactive | inactive | inactive
11 | CCc1cc(Br)c2c(c1)C(NCCCNc1cc(=O)c3ccccc3[nH]1)CCN2 (centres undefined) | 20% | 13% | -1% | 94% (active) | inactive | inactive | inactive | inactive
12 | CCCCN1CC[C@@H](CCC(O)c2cc(OCCC)nc3ccc(OC)cc23)[C@@H](CC)C1 (some centres undefined) | 99% (active) | 23% | -4% | 100% (active) | inactive | inactive | inactive | inactive
13 | NC1(C(=O)O)Cc2ccc(Cl)cc2C1 (centres undefined) | 1% | 0% | -3% | 93% (active) | inactive | inactive | inactive | inactive
14 | CC(C)CCNc1nc(NCc2ccccc2)c2cc(O)ccc2n1 | 92% (active) | 25% | 3% | 103% (active) | inactive | inactive | inactive | inactive
15 | CN(C)CC1CCCN1Cc1ccccc1-c1cnn(C)c(=O)c1Oc1ccccc1F (centres undefined) | 27% | 18% | -1% | 95% (active) | inactive | inactive | inactive | inactive
16 | Cc1ccc(Nc2cc(C)nn2-c2nc(C)cc(=O)[nH]2)cc1 | 95% (active) | 54% (active) | -3% | 97% (active) | inactive | inactive | inactive | inactive
17 | CCCN1CCCN(Cc2cccc(NC(=O)c3ccc(-c4ccccc4)cc3)c2)CC1 | 15% | 34% | 1% | 92% (active) | inactive | inactive | inactive | inactive
18 | COc1cc(C(C)C)nc2ccc(NC(=O)c3ccc(C(=O)Nc4ccc5nc(C(C)C)cc(OC)c5c4)cc3)cc12 | 72% (active) | 39% | 0% | 95% (active) | inactive | inactive | inactive | inactive
